The supplement of paper PMC12067926

Key:
Assay in all cases: relative growth (AUC of 72 h growth curve relative to DMSO control, dAUC) (ratio); higher = more growth (less inhibition), active = hit call of the paper
Conditions in all cases: 20 µM;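 active = growth AUC significantly below the DMSO wells by Dunnett test; inactive = the rest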
[1] = test system: Aeromonas 1 (Aeromonas sp. AE235)
Outline: (§1)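 For relative growth (dAUC), the spline-integrated area under the growth curve was divided by the mean of the DMSO controls. Results were averaged over three biological replicates. Each replicate used a 1:100 dilution, into 96-well plates holding each chemical at 20 µM (1% DMSO), of isolates from Icelandic stream sediments and Silwood Park soil or whole sediment communities that had been grown to carrying capacity in Luria–Bertani medium. Plates were shaken briefly before each hourly A600 reading over 72 h.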

[2] = test system: Aeromonas 2 (Aeromonas sobria)
Outline: as §1

[3] = test system: Aeromonas 3 (Aeromonas popoffii)
Outline: as §1

[4] = test system: Argrobacterium 1 (Agrobacterium sp.)
Outline: as §1

[5] = test system: Arthrobacter 1 (Arthrobacter humicola)
Outline: as §1

[6] = test system: Arthrobacter 2 (Arthrobacter humicola)
Outline: as §1

[7] = test system: Arthrobacter 3 (Arthrobacter sp.)
Outline: as §1

[8] = test system: Community 10
Outline: as §1

[9] = test system: Community 4
Outline: as §1

[10] = test system: Community 6
Outline: as §1

[11] = test system: Community 7
Outline: as §1

[12] = test system: Community 8
Outline: as §1

[13] = test system: Community 9
Outline: as §1

[14] = test system: Flavobacterium 1 (Flavobacterium glaciei)
Outline: as §1

[15] = test system: Flavobacterium 2 (Flavobacterium succinicans)
Outline: as §1

[16] = test system: Hymenobacter 1 (Hymenobacter glaciei)
Outline: as §1

[17] = test system: Microbacterium 1 (Microbacterium arborescens)
Outline: as §1

[18] = test system: Neobacillus 1 (Neobacillus soli)
Outline: as §1

[19] = test system: Oryzobacter 1 (Oryzobacter terrae)
Outline: as §1

[20] = test system: Paenibacillus 1 (Paenibacillus castaneae)
Outline: as §1

Measured: relative growth

C[N+](C)(C)CCCl
inactive: [1] 0.996 | [2] 0.944 | [3] 0.977 | [4] 1.01 | [5] 1.05 | [6] 1 | [7] 0.987 | [8] 0.819 | [9] 0.978 | [10] 0.92 | [11] 0.749 | [12] 0.988 | [13] 1.01 | [14] 1.09 | [15] 0.996 | [16] 0.977 | [17] 0.994 | [18] 0.993 | [19] 1.05 | [20] 0.97

CC(C)(C)C(O)(CCc1ccc(Cl)cc1)Cn1cncn1 (stereo not given)
active: [5] 0.544 | [6] 0.232 | [7] 0.39 | [14] 0.671
inactive: [1] 0.916 | [2] 0.917 | [3] 1.01 | [4] 0.949 | [8] 0.835 | [9] 0.913 | [10] 0.878 | [11] 0.983 | [12] 0.995 | [13] 0.862 | [15] 0.816 | [16] 1.04 | [17] 1 | [18] 0.945 | [20] 0.808
1.41: [19]

CC1(C)C(C(=O)OC(C#N)c2cccc(Oc3ccccc3)c2)C1(C)C (stereo not given)
inactive: [1] 0.986 | [2] 0.989 | [3] 1.08 | [4] 1.09 | [5] 1.1 | [6] 0.685 | [7] 0.704 | [8] 0.908 | [9] 1 | [10] 1.03 | [11] 1.09 | [12] 1.02 | [13] 1.05 | [14] 0.939 | [15] 0.946 | [16] 1.02 | [17] 1.03 | [18] 0.932 | [19] 1.14 | [20] 0.918

O=C(NC(=O)c1c(F)cccc1F)Nc1ccc(OC(F)(F)C(F)OC(F)(F)F)c(Cl)c1 (stereo not given)
inactive: [1] 0.958 | [2] 0.975 | [3] 0.988 | [4] 0.995 | [5] 0.843 | [6] 0.911 | [7] 0.942 | [8] 0.965 | [9] 0.934 | [10] 0.934 | [11] 1.11 | [12] 0.997 | [13] 0.925 | [14] 0.951 | [15] 0.969 | [16] 0.944 | [17] 1.05 | [18] 0.888 | [19] 0.958 | [20] 0.957

COc1ccc(-c2ccccc2)cc1NNC(=O)OC(C)C
inactive: [1] 0.954 | [2] 0.947 | [3] 1.02 | [4] 0.937 | [5] 0.913 | [6] 0.87 | [7] 0.932 | [8] 0.782 | [9] 0.882 | [10] 0.886 | [11] 0.932 | [12] 0.986 | [13] 0.868 | [14] 0.888 | [15] 0.898 | [16] 0.987 | [17] 1.06 | [18] 0.89 | [19] 1.02 | [20] 0.873

O=[N+]([O-])/N=C1\NCCN1Cc1ccc(Cl)nc1
inactive: [1] 0.99 | [2] 0.99 | [3] 0.999 | [4] 0.959 | [5] 0.949 | [6] 1.06 | [7] 0.929 | [8] 1.23 | [9] 1.11 | [10] 1.11 | [11] 1.11 | [12] 1.05 | [13] 1.07 | [14] 0.997 | [15] 1.07 | [16] 1.14 | [17] 1 | [18] 1.06 | [19] 0.944 | [20] 1.15

CCCCOC(=O)[C@H](C)Oc1ccc(Oc2ccc(C#N)cc2F)cc1
inactive: [1] 1.04 | [2] 1.07 | [3] 1.05 | [4] 1.11 | [5] 1.11 | [6] 0.875 | [7] 0.882 | [8] 0.88 | [9] 1.03 | [10] 1.03 | [11] 1.07 | [12] 0.995 | [13] 1.06 | [14] 1.13 | [15] 0.955 | [16] 1.03 | [17] 1.04 | [18] 1.03 | [19] 1.06 | [20] 1.1

COC(=O)c1ccccc1S(=O)(=O)NC(=O)Nc1nc(C)nc(OC)n1
inactive: [1] 1.02 | [2] 1.01 | [3] 1.07 | [4] 0.964 | [5] 1.16 | [6] 1.14 | [7] 1.01 | [8] 1.23 | [9] 1.16 | [10] 1.12 | [11] 0.941 | [12] 1.1 | [13] 1.1 | [14] 1.09 | [15] 1.08 | [16] 1.14 | [17] 1.01 | [18] 1.11 | [19] 0.997 | [20] 1.16
